Our source for the growth values is PubChem BioAssay (NCI).

About 83,000 compounds went through this panel and 20% of them were active in at least one assay; those are over-represented in the sample as a whole.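 Compound tested at a single concentration for 48 hours in 96-well plates; a percent growth value below 10 was scored as active.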 Values without a mark were called inactive.

This assay relates to U251 CNS. The assay can be described thus: NCI-60 one-dose screen, 48 h (100 = growth as untreated, 0 = no growth, -100 = all killed). The settings on record: 10 µM unless noted.
For `Clc1ccccc1/C=C/c1nn2c(-c3ccncc3)nnc2s1`, the growth was 106%.
The result for `COc1ccc(/C=N/Nc2nc(Nc3ccccc3)nc(Nc3ccc(S(N)(=O)=O)cc3)n2)cc1` reads 66.8%; that for `CS(=O)c1nccc(-c2c(-c3ccc(F)c(OCc4ccccc4)c3)nc3sccn23)n1` (stereo not drawn), 105%; that for `COc1ccc(-c2cc(-c3cccc4ccccc34)n3c(n2)nc2ccccc23)cc1`, 33.1%.
The result for `COc1ccc2c(c1)c(-c1nn3c(=O)cc(-c4ccccc4)nc3s1)cn2C` reads 26.8%; that for `CC1(C)CC[C@]2(C(=O)N3CCCNCC3)CC[C@]3(C)C(=CC[C@@H]4[C@@]5(C)CCC(=O)C(C)(C)[C@@H]5CC[C@]43C)[C@H]2C1`, 100%; that for `CCOC(=O)C1=C(C)Nc2nnc(Nc3ccccc3)n2C1c1ccccc1` (stereo not drawn), 45.4%.
Turning to `Cc1nc(-c2cc3ccccc3c(N3CCN(C)CC3)n2)cs1`, the growth is 96.4%.
Consider `Nc1n[nH]c2cccc(C#Cc3cccc(NC(=O)c4cccc(OC(F)(F)F)c4)c3)c12`, for which the growth was 59.3%.
To `COc1c([C@@H](CC(C)C)OC(C)=O)ccc2c1C(=O)OCc1cc(C)cc(O)c1O2` belongs 20.1%; to `O=C1CSC(=O)N1Cc1cc2ccccc2nc1Cl`, 97.6%.
To `O=C1Nc2ccc(Cl)cc2/C1=C/c1ccc(OCc2ccc(Br)cc2F)cc1` belongs 97.4%; to `COc1cc2oc(-c3cccc(NC(=O)c4cc(NC(=O)[C@H](C)N)ccc4Cl)c3)cc(=O)c2c(OC)c1OC`, 95.3%.
